Assay outcomes as filed in PubChem BioAssay.
VDR inhibitor – Inhibitors of the vitamin D receptor (VDR): qHTS. Vitamin D3 receptor (Homo sapiens), P11473. VDR-SRC2-3 peptide fluorescence polarization, 2 h. Potency, µM, without a hit: max response, negative = inhibition, usual class: inhibitors. hit rate 0.93% among 400,000; note: potency is the fitted concentration of half-maximal effect; % is set by controls: 0 for no effect and ±100 for the full control effect
Target sequence (P11473 whole entry, looked up): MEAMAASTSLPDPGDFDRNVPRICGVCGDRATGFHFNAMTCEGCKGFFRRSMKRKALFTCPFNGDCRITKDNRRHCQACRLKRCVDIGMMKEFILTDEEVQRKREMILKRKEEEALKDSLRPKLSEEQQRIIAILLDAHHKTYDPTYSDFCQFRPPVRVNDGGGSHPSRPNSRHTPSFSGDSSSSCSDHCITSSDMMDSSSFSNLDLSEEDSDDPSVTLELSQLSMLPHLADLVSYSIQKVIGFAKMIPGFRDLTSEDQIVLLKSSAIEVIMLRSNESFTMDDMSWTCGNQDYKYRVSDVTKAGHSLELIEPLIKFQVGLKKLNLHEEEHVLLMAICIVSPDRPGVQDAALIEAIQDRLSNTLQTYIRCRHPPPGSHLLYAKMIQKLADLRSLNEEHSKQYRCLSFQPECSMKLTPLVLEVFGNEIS
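The screen uses fluorescence polarization to detect compounds that interfere with recruitment of the SRC2-3 coactivator peptide to VDR; plates are read after 2 h at room temperature.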
hERG WT inh – qHTS for Inhibitors of KCHN2 3.1: Wildtype qHTS; Voltage-gated inwardly rectifying potassium channel KCNH2 (Homo sapiens), Q12809; U2OS, BacMam KCNH2, thallium flux FluxOr; hits give low values; activity change, % at 1.84 µM; hit rate 0.37% among 340,000;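 active = maximum activity change below -70%; inconclusive = maximum activity change between -70% and -50%; inactive = maximum activity change above -50%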; note: % is set by controls: 0 for no effect and ±100 for the full control effect
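U2OS cells were transduced with wild-type KCNH2 virus (2.03 x 10^8 / mL) for 4 h at room temperature, then cultured overnight at 37 C. Thallium flux was read with FluxOr dye. Rate constants were normalized to DMSO controls.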
CBFb RUNX1 block – qHTS Assay for Compounds Blocking the Interaction Between CBF-beta and RUNX1 for the Treatment of Acute Myeloid Leukemia | Runt-related transcription factor 1 (Homo sapiens) + Core-binding factor subunit beta … | AlphaScreen CBFb-His/RUNX1-biotin binding, biochemical | Potency, µM (highest dose often 59.8 µM), inactives show at the top dose activity, negative = inhibition, actives largely listed as inhibitors | 230,000 tested, under 10 active; note: % of control where 0% means no effect
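Read-out: AlphaScreen. Format: His-CBF-beta with biotinylated RUNX1 (30 nM each) preincubated 20 min, compound 15 min, Ni-chelate plus streptavidin beads 90 min; room temperature throughout.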
KCNH2 3.1 block – qHTS for Inhibitors of KCHN2 3.1: Mutant qHTS; Potassium voltage-gated channel subfamily H member 2, brain isoform KCNH2 3.1 (human); U2OS KCNH2 3.1, thallium flux FluxOr; hits give low values; activity change, % (tested at about 1.8 µM); hit rate 0.95% among 340,000;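 active = maximum activity change below -70%; inconclusive = maximum activity change from -70% to -50%; inactive = maximum activity change above -50%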;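 note: thallium influx rate constant from kinetic fluorescence after stimulation buffer; % is set by controls: 0 for no effect and ±100 for the full control effect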
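Measured as rate of thallium-driven FluxOr signal in transduced U2OS cells carrying the 3.1 channel, read kinetically for 2 min upon stimulation; values are rate constants scaled to DMSO control wells.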
PLK1 PBD block – qHTS for Inhibitors of PLK1-PDB (polo-like kinase 1 - polo-box domain): Primary Screen. Plk1 PBD binding of FITC phosphopeptide, fluorescence polarization. Potency, µM, inactives show max response, negative = inhibition, actives largely listed as inhibitors. hit rate 2.8% among 360,000. AID 720504, 2013; note: potency is the fitted concentration of half-maximal effect; series mostly up to about 57 µM; % is set by controls: 0 for no effect and ±100 for the full control effect; nearly all actives have a fitted effect of over 65% in size
MBNL1-CUG inh – qHTS Assay for Inhibitors of MBNL1-poly(CUG) RNA binding. Muscleblind-like protein 1 (Homo sapiens), Q9NR56. TR-FRET MBNL1-His/biotin-(CUG)12 binding, 665/545 ratio. Potency, µM (highest dose often 57.5 µM), for the others: top-dose activity change, negative = inhibition, most hits filed as inhibitors. hit rate 0.036% among 280,000. AID 2675, 2010; active = well fitted inhibition curve with a large enough effect in the signal ratio, with a control signal flat, not every such curve was filed as active; inconclusive = small, poorly fitted or top-dose-only effect, or effect the other way, or a change in a side signal; inactive = no such curve, though single readings can be large or run the other way; the % refers to the signal ratio; note: potency is the fitted concentration of half-maximal effect; % is set by controls: 0 for no effect and ±100 for the full control effect
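Compound titration spanned 92 nM–58 uM against the MBNL1-His/biotin-(CUG)12 complex. After 60 min at room temperature with 5 nM streptavidin-XL665 and 0.055 ng/ul terbium anti-His, ratiometric 665/545 nm emission (Ex 340 nm) normalized to controls.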
Starred values were filed as active, the others as inactive; [ ] = remark or other dose. This is a sample that favours compounds with a hit; in the whole collection about 3.8% have one here. Unless noted, calls come from the whole dose curve; as a rule, active = well fitted curve in the direction sought with a large enough effect; inconclusive = small, poorly fitted or top-dose-only effect, or another doubt; inactive = no such curve, though single readings can be large; an effect the other way counts as inactive or inconclusive.

For COC1=CC(=O)C(C(=O)c2ccccc2)=CC1=O the results were VDR inhibitor 32µM*.
For COC1=C(c2ccccc2)C(=O)c2ccccc2C1=O the results were VDR inhibitor -20%, hERG WT inh 8, CBFb RUNX1 block -16%, KCNH2 3.1 block -3, PLK1 PBD block inconclusive and MBNL1-CUG inh -2%[11.5 µM].
`CCOc1ccccc1NC(=O)C1CCCC1` gave VDR inhibitor 11%, hERG WT inh -84*, KCNH2 3.1 block 3 and PLK1 PBD block -12%.
Screening CCc1c(C)c2cc(Cl)c(O)c(CN(C)C)c2oc1=O returned VDR inhibitor -11%, hERG WT inh -7, CBFb RUNX1 block 5%, KCNH2 3.1 block -88*, PLK1 PBD block -9% and MBNL1-CUG inh 44%.
`CS(=O)(=O)N1CCC(C(=O)N2CCN(c3ccccc3F)CC2)CC1` gave VDR inhibitor inconclusive, hERG WT inh -3, CBFb RUNX1 block 0%, KCNH2 3.1 block -10, PLK1 PBD block 19µM* and MBNL1-CUG inh -5%.
CCOc1ccc(-n2c(=O)c3c4c(sc3n(Cc3cccc(Cl)c3)c2=O)CCCC4)cc1 was read as VDR inhibitor -18%.
For Cn1cc(C(=O)c2ccc(Cl)cc2Cl)cc1C(=O)N/N=C(\N)COc1ccc(Cl)cc1 the results were VDR inhibitor -15%, hERG WT inh 9, CBFb RUNX1 block -17%, KCNH2 3.1 block -73*, PLK1 PBD block -6% and MBNL1-CUG inh -5%.
For Cc1cc2c(cc1S(=O)(=O)N1CCN(c3cccc(C(F)(F)F)c3)CC1)OCC(=O)N2 the results were VDR inhibitor inconclusive, hERG WT inh 5, KCNH2 3.1 block -33, PLK1 PBD block 21µM* and MBNL1-CUG inh -4%.
Screening CCOC(=O)N/N=C\c1ccc(OC(=O)c2ccco2)cc1 returned VDR inhibitor -7%, hERG WT inh -154*, CBFb RUNX1 block inconclusive, KCNH2 3.1 block -3, PLK1 PBD block inconclusive and MBNL1-CUG inh 3%.
For COC(=O)[C@@H](NC(=O)O[C@@H]1C(=O)c2cc(OC)ccc2O[C@H]1c1cccc(OC)c1)C(C)C the results were VDR inhibitor 1% and CBFb RUNX1 block -8%.
COc1cccc(C2=NOC(C(=O)Nc3cc(OC)c(OC)c(OC)c3)C2)c1 (stereo unspecified) was read as VDR inhibitor 4%, hERG WT inh 8, CBFb RUNX1 block 4%, KCNH2 3.1 block 8, PLK1 PBD block -2% and MBNL1-CUG inh 6%.
`O=C(/C=C/c1ccccc1)N/C(=C/c1ccccc1)C(=O)NCCO` gave VDR inhibitor 6%, hERG WT inh -22, CBFb RUNX1 block -1%, KCNH2 3.1 block -8, PLK1 PBD block -2% and MBNL1-CUG inh 13%.
Screening CC1(OC(=O)c2ccc(Cl)nc2)C(=O)C=c2cc(-c3ccsc3)ncc2=C1OC(=O)C1CCCC1 (stereo unspecified) returned CBFb RUNX1 block 11%[13.1 µM].
For CC(C(=O)Nc1ccc2c(c1)OCCO2)c1ccc([N+](=O)[O-])cc1 (stereo unspecified) the results were VDR inhibitor -3%, hERG WT inh -2, CBFb RUNX1 block -8%, KCNH2 3.1 block 6 and PLK1 PBD block 30µM*.
Screening Cc1ccc(CNC(=O)c2cc(-c3ccc(C)cc3)nc3n[nH]c(-c4cccc([N+](=O)[O-])c4)c23)cc1 returned VDR inhibitor 2%.
`O=C(c1csnn1)N1CCC[C@@]2(CCN(c3ccncc3)C2)C1` gave VDR inhibitor 71µM*.
For OC[C@@H]1CCC[C@@H](n2cnc3c(=S)nc[nH]c32)O1 the results were VDR inhibitor -14%.
N#Cc1ccccc1Cn1cc(/C=C/[N+](=O)[O-])c2ccccc21 was read as VDR inhibitor 32µM*, hERG WT inh -2, CBFb RUNX1 block 7%, KCNH2 3.1 block -1, PLK1 PBD block inconclusive and MBNL1-CUG inh 3%.
For Oc1c(Br)cc(Br)c(/C=N/n2c(-c3ccccc3)n[nH]c2=S)c1Br the results were VDR inhibitor inconclusive, hERG WT inh 6, KCNH2 3.1 block -5, PLK1 PBD block 12µM* and MBNL1-CUG inh -7%.
For Cc1nn(CC(=O)NC2CC2)c(=O)c2cc3cc(F)ccc3n12 the results were VDR inhibitor 5%.
For O=C(O)[C@H]1NCCC[C@H]1C(=O)O the results were VDR inhibitor -3% and CBFb RUNX1 block 14%.
For Cc1ccc(C)c(CN2CCC(CNC(=O)Nc3cccc(Cl)c3C)CC2)c1 the results were VDR inhibitor 2%, hERG WT inh 7, KCNH2 3.1 block -23, PLK1 PBD block -3% and MBNL1-CUG inh -1%.
`Cc1ccc(C)c(NC(=O)CSc2cn(CC(=O)N3CCCCC3)c3ccccc23)c1` gave VDR inhibitor 0%.
Screening Cc1cccc(N2CCN(C(=O)c3nn(C)c4c3CSc3ccccc3-4)CC2C)c1 (stereo unspecified) returned VDR inhibitor 19%.
Screening CCC1=NC(c2ccc(OC)c(OC)c2)N(O)C1(C)C (stereo unspecified) returned VDR inhibitor -19%, CBFb RUNX1 block -4%, KCNH2 3.1 block -9, PLK1 PBD block 30µM* and MBNL1-CUG inh inconclusive.
`CCOc1ccc(NC(=O)C2CCN(C(=O)N3CC(C)Oc4ccc(Cl)cc43)CC2)cc1` (stereo unspecified) gave VDR inhibitor -1%.
`O=C(NCc1ccccc1)C(=O)Nc1nc(C23CC4CC(CC(C4)C2)C3)cs1` gave VDR inhibitor -6%, hERG WT inh -1, CBFb RUNX1 block -8%, KCNH2 3.1 block -14, PLK1 PBD block -6% and MBNL1-CUG inh -5%.
Screening Cc1ccc(C)c(C(=O)NCCN(C)C)c1 returned VDR inhibitor 5%, hERG WT inh -6, CBFb RUNX1 block -1%, KCNH2 3.1 block 3, PLK1 PBD block -2% and MBNL1-CUG inh 2%.
For COc1ccc(-c2nnc3n2N=C(c2ccc(OC)c(OC)c2)CS3)c(OC)c1 the results were CBFb RUNX1 block 4%.
